Assay outcomes (PubChem BioAssay)
TRHR enhancer-1: TRH receptor (human) allosteric enhancement. TRHR cells, fluo-8 calcium fluorescence, EC20 TRH enhancement. enhancement, % at 2 µM. actives 0.66% (n = 360,000). AID 493056; in the data active means enhancement above about 30%; further: 0% is about no effect
Target sequence (P34981 whole entry, looked up): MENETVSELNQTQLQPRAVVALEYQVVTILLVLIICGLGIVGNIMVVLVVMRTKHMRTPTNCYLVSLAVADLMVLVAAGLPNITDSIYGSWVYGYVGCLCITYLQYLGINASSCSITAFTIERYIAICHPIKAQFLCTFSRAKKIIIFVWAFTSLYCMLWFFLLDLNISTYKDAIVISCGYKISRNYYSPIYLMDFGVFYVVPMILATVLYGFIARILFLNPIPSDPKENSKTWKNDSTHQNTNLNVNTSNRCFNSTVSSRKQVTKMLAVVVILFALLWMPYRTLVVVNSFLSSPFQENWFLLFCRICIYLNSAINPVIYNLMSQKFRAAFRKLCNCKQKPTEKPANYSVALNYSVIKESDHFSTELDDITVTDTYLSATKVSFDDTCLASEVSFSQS
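Enhancer read-out: after compound pinning and an initial kinetic agonist-mode read, an EC20 of TRH (10 nM final) was injected and fluo-8 calcium signal (Ex 480/Em 530) followed at 1 s/cycle for 100 cycles in TRHR-expressing cells.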
IL-2 act: activates IL-2 in a cell-based reporter assay; IL-2 activation reporter assay, cell-based qHTS; stimulated with anti-CD3/CD4/CD28 beads; in transgenic mouse T cells; activation, % (series mostly up to about 46 µM); actives 0.065% (n = 360,000); AID 652025; in the data active means activation above about 50%; inconclusive means mostly about 30% to 49%; further: 0% is about no effect
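Unstimulated transgenic mouse T cells, 750 per well, received compound and, after 60 minutes, anti-CD3/anti-CD4 bead plus anti-CD28 stimulation. EGFP and DsRed were quantified after 18 hours.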
TRHR agonist-1: activates the human TRH receptor | activation, % at 2 µM | P34981 | actives 0.18% (n = 360,000) | AID 493084 | TRHR cells, calcium flux fluo-8, FDSS agonist mode; in the data active means activation above about 30%; further: 0% is about no effect
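TRHR-expressing cells, plated overnight in medium with 10% serum, were loaded with fluo-8 calcium dye at room temperature. After a 10 s baseline, library compound was pin-added and calcium release was recorded kinetically (ex 480/em 530) as agonist response.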
Epigenetic derep: epigenetic control regulation, reporter derepression; AID 1865; murine LDR cells, GFP reporter derepression, 30 h; Potency, µM (series often up to 53.9 µM), for inactives: at the top dose GFP activation, usual class: activators; actives 0.2% (n = 280,000); further: potency means the concentration at half of the fitted maximal effect; % of control where 0% means no effect; nearly all actives have a fitted effect of over 60% in size
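Murine LDR cells carrying a silenced, genomically integrated CMV-driven GFP reporter were exposed to compound for 30 hours at 37 C. After PBS washes, GFP-positive cells (20–120 um objects) were counted by laser-scanning microplate cytometry.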
CBFb RUNX1 block: inhibitors of human CBF-beta and RUNX1 interaction | Potency, µM (series often up to 59.8 µM), for inactives: at the top dose activity, negative = inhibition, usual class: inhibitors | AID 1477 | 230,000 tested, under 10 active | AlphaScreen CBFb-His/RUNX1-biotin binding, biochemical | Q01196+Q13951; further: % of control where 0% means no effect
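AlphaScreen binding: CBFb-His and RUNX1-biotin (30 nM each) preincubated 20 min, compound added for 15 min, then nickel and streptavidin beads for 90 min, all at room temperature. Disruption of the interaction by any mechanism counts as activity.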
MBNL1 CUG block: MBNL1-poly(CUG) RNA binding inhibition | actives 0.036% (n = 280,000) | TR-FRET MBNL1-His/biotin-(CUG)12 binding, 665/545 ratio | AID 2675 | Q9NR56 | Potency, µM (highest dose often 57.5 µM), inactives show at the highest dose activity change, negative = inhibition, most hits filed as inhibitors; active means well fitted inhibition curve with a large enough effect in the signal ratio, with a control signal flat, not every such curve was filed as active; inconclusive means small, poorly fitted or top-dose-only effect, or effect the other way, or a change in a side signal; inactive means no such curve, though single readings can be large or run the other way; the % refers to the signal ratio; further: potency means the concentration at half of the fitted maximal effect; on the % scale 0 is the no-effect control and ±100 the full control effect
Target sequence (Q9NR56 whole entry, looked up): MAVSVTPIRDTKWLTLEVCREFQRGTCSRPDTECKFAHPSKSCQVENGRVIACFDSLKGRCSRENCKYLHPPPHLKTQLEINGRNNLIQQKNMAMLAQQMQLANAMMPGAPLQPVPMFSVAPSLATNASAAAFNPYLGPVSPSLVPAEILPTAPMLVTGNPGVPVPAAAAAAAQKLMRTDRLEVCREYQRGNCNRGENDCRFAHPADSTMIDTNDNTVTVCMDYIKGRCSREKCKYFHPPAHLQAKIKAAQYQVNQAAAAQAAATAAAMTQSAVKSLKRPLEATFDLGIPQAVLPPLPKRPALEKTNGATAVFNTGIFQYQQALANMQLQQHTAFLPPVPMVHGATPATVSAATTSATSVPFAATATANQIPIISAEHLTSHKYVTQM
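Inhibition of protein-RNA binding appears as loss of TR-FRET between terbium anti-His antibody on MBNL1-His and streptavidin-XL665 on biotin-(CUG)12. Activity is normalized to buffer-only and uninhibited-complex controls.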
TRHR enhancer-2: confirmation of human TRH receptor allosteric enhancers; shares compounds with TRHR enhancer-1; TRH receptor cell assay, enhancer confirmation qHTS; activity change, negative = inhibition, % at 46.1 µM; 970 tested, under 10 active; AID 493076;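 further: compound effect scored on response to added TRH at EC20 of 10 nM; 0% is about no effect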
TRHR agonist-2: human TRH receptor agonism confirmation | shares compounds with TRHR enhancer-1 | TRHR-expressing cells, agonist activation read-out | Potency, µM (top dose mostly 46.1 µM), without a hit: at the highest dose activation, usual class: activators | actives 8% (n = 970); further: potency means the concentration at half of the fitted maximal effect; 0% is about no effect; nearly all actives have a fitted effect of over 75% in size
An asterisk follows results filed as active; u = inconclusive; x = no result shown; ! = not confirmed by another sample. Hits are enriched below; roughly 0.88% of the tested compounds scored in any of these assays. Unless noted, the call rests on the fitted dose curve; in most records, active means well fitted curve in the direction sought with a large enough effect; inconclusive means small, poorly fitted or top-dose-only effect, or another doubt; inactive means no such curve, though single readings can be large; an effect the other way counts as inactive or inconclusive.

SMILES | TRHR enhancer-1 | IL-2 act | TRHR agonist-1 | Epigenetic derep | CBFb RUNX1 block | MBNL1 CUG block | TRHR enhancer-2 | TRHR agonist-2
Cc1ccc(NC(=O)NN2CCN(C)CC2)cc1C | 41.3* | 0.6 | -0.2 | x | x | -3.8% | 5.0 | -0.6%
Cc1cc(C)c2nc(N(Cc3cccnc3)C(=O)c3ccc(S(=O)(=O)N(C)C)cc3)sc2c1 | -4.5 | x | 0.0 | 0.6% | x | x | x | x
COc1ccc(NS(=O)(=O)c2ccc(N3CCCC3)c(NC(=S)Nc3ccc(SC(F)F)cc3)c2)cc1 | 64.7* | -3.2 | -0.3 | -0.9% | -11.2% | x | 1.8 | -0.8%
O=C(CNC(=O)c1ccccc1Cl)OC(C(=O)Nc1cc(C(F)(F)F)ccc1Cl)c1ccccc1 (stereo unspecified) | 0.2 | x | 0.7 | x | x | x | x | x
CCC(C)NCC(O)(c1ccc(Cl)cc1)c1ccc(Cl)cc1 (stereo unspecified) | 49.8* | -2.7 | 1.4 | 4.5% | -3.7% | x | -5.1 | u
COC(=O)c1cc(S(=O)(=O)N2CCN(c3cccc(C)c3C)CC2)c[nH]1 | 48.2* | -2.3 | 0.2 | x | x | -5.7% | -7.4 | -0.6%
CCOc1ccc(Nc2oc(-c3ccc(Cl)cc3)nc2C#N)cc1 | -0.4 | 2.2 | -0.2 | -0.9% | -9.3% | -3.0% | x | x
CCOc1cc(/C=C(/C#N)C(=O)Nc2ccc(O)cc2)cc(Br)c1O | -3.7 | 17.4 | 40.5* | u | 1.7% | u | 8.7 | 20.6µM*
CCOc1ccccc1CNC(=O)CCCN1C(=O)c2cccnc2Oc2ccc(Cl)cc21 | 3.9 | x | -0.8 | -0.4% | x | x | x | x
CC(=N/O)/C(C)=N\NC(=O)c1ccccn1 | 59.7* | 0.4 | -0.1 | -2.4% | -5.5% | 3.6% | 1.1 | -0.3%
CCOC(=O)N1CCC(Nc2nc(OC)nc(OC)n2)CC1 | -0.1 | -0.9 | -0.1 | 8.8% | 1.2% | 7.7% | x | x
CCCN1C(=O)c2ccccc2NC1c1ccc(Cl)c(Cl)c1 (stereo unspecified) | 74.4* | 1.3 | -1.3 | x | x | -1.4% | -12.9 | -0.6%
COc1cc(C(=O)NC2CCCC2)c(Br)c(OC)c1OC | 49.1* | -0.4 | 0.0 | -1.3% | 5.7% | 0.2% | -1.1 | 4.9%
COc1ccc(-c2cc(C(F)(F)F)c3c(n2)sc2c(O)cc(=O)[nH]c23)c(OC)c1 | 8.3 | 1.6 | 34.5* | 11.2µM* | 17.1% | x | 4.4 | u
CCn1ccnc1[C@@H]1C[C@H]2CN(Cc3ccccc3OC)C(=O)[C@]23CCCN13 | 46.2* | 0.9 | 0.4 | 5.6% | -2.6% | -21.7% | -7.3 | -0.4%
Cc1cc2c(s1)c1cnn(Cc3c(F)c(F)c(C(F)(F)F)c(F)c3F)c(=O)c1n2C | 1.5 | x | -0.1 | x | x | x | x | x
COc1ccc(C(=O)NNC(=O)c2cccc(F)c2)cc1 | 45.1* | -3.0 | 0.2 | 1.0% | 4.0% | 2.9% | -0.7 | 1.3%
COc1ccc(NC(=O)CSC2=Nc3ccccc3C3=NC(CCC(=O)NCc4ccco4)C(=O)N23)cc1 (stereo unspecified) | 3.3 | x | 0.1 | -1.3% | x | x | x | x
Cc1c(Cl)c([N+](=O)[O-])nn1CCCC(=O)Nc1cccc(Cl)c1Cl | -2.6 | 0.1 | 0.3 | -1.0% | 1.8% | 14.7% | x | x
Cc1ccc(NC(=O)CSc2nc3nc(C)c(Br)cc3[nH]2)cc1F | 80.5* | 1.8 | 0.2 | x | x | 28.0% | -7.7 | 0.3%
CCC(=NNC(=O)c1ccc2c(c1)nc(C)n2CC)c1cc(F)ccc1O | x | -4.5 | x | x | x | x | x | x
Cc1ccc(Cn2c(CNS(=O)(=O)c3c(C)cc(C)cc3C)nc3cccnc32)cc1 | 3.6 | x | 0.2 | -1.1% | x | x | x | x
C=CCNC(=O)C(=O)NCC1CCCN1CC (stereo unspecified) | 41.5* | -0.2 | 1.0 | 0.9% | -6.9% | 9.3% | -4.3 | -0.3%
CCc1cnc2c(c1SCc1cc(OC)cc(OC)c1)c(=O)n(C)c(=O)n2C | -1.4 | x | 0.2 | 7.6% | x | x | x | x
Cc1c(NC(=O)C(C)OC(=O)c2c3c(nc4ccccc24)CCC3)c(=O)n(-c2ccccc2)n1C (stereo unspecified) | 49.5* | -2.1 | -1.2 | -1.0% | -14.8% | 2.6% | -5.7 | -0.6%
SMILES | TRHR enhancer-1 | IL-2 act | TRHR agonist-1 | Epigenetic derep | CBFb RUNX1 block | MBNL1 CUG block | TRHR enhancer-2 | TRHR agonist-2
CC(C(=O)c1ccccc1)[n+]1cccc(C(N)=O)c1 (stereo unspecified) | 41.1* | -0.3 | 0.4 | 0.5% | -3.4% | x | 0.7 | -0.7%
CCCCc1c(O)nc(SCC(=O)NCCc2ccc(OC)c(OC)c2)[nH]c1=O | 41.4* | 2.9 | 0.1 | 2.1% | 2.2% | 12.8% | 8.9 | 0.8%
N#C/C(=C/c1ccc(N2CCCCC2)cc1)c1cccc(F)c1 | 6.1 | -0.5 | 0.0 | 2.0% | -26.3% | -6.4% | x | x
Cn1cccc1/C=C1\CCC/C(=C\c2cccn2C)C1=O | 2.7 | 4.9 | 53.1* | 12.6µM* | u | u | 0.6 | 18.4µM*
Cc1ccc(C(=O)OCC(=O)N(C)c2ccccc2)cc1C | 4.6 | -1.7 | 0.6 | x | x | 0.4% | x | x
CCN(CC)c1nc2c(s1)C(=O)NCCC2 | 50.7* | 1.6 | 0.2 | 0.6% | -0.1% | 6.0% | -4.6 | -0.5%
O=S(=O)(NCC(c1cccs1)S(=O)(=O)c1ccccc1)c1ccc(F)cc1 (stereo unspecified) | -0.7 | x | 0.2 | u | x | x | x | x
C/C=C/c1cc(CN2CCN(c3ccccc3)CC2)c(O)c(OC)c1 | 41.5* | -0.1 | 1.6 | 1.4% | -17.2% | -4.2% | -3.0 | -0.7%
O=[N+]([O-])c1cccc(N=Cc2sc3ccccc3c2O)c1 | 43.5* | x | 0.9 | -2.6% | u | 7.3% | -3.4 | -0.3%
Cc1ccc(Cn2ccc(C3CC3)n2)cc1 | 51.2* | -1.3 | -0.7 | -0.1% | 3.6% | -1.0% | -0.5 | -0.7%
COc1ccc(NCc2cc3cc4c(cc3n(CC(=O)Nc3cccc(F)c3)c2=O)OCO4)cc1 | 12.7 | x | -0.7 | 0.9% | x | x | x | x
